Measurements from PubChem BioAssay (EPA / NIEHS).
Records with an inconclusive call do not appear. Active and inactive are the calls of the source. Rule for the calls: active = hit-call score of the fitted dose curve at least 0.9, where 1 is the maximum; inconclusive = response in the unintended direction; inactive = score below 0.9.

What was measured:
[1] = TOX21_p53_BLA_p2_viability: Viability Assessment in the Tox21 HCT-116 p53 Agonism Beta-lactamase Assay, Phase 2 (AID 2283591);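 note: compound exposure lasted 16 h at 37 °C; actives lower the ATP signal meaning cytotoxicity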
Outline: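 HCT116 p53-bla cells, 4000/well, dosed after 5 h plating (217-fold dilution of DMSO stocks) and incubated 16 h at 37C. Viability taken as cellular ATP by CellTiter-Glo luminescence after 30 min RT; signal loss marks cytotoxicity.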

[2] = target: Cellular tumor antigen p53 (Homo sapiens) (UniProt P04637); experiment: TOX21_p53_BLA_p2_ratio: Tox21 HCT-116 p53 Agonism Beta-lactamase Assay, Ratio, Phase 2 (AID 2283592)
Chain of Cellular tumor antigen p53 (Homo sapiens) (P04637 whole entry, looked up): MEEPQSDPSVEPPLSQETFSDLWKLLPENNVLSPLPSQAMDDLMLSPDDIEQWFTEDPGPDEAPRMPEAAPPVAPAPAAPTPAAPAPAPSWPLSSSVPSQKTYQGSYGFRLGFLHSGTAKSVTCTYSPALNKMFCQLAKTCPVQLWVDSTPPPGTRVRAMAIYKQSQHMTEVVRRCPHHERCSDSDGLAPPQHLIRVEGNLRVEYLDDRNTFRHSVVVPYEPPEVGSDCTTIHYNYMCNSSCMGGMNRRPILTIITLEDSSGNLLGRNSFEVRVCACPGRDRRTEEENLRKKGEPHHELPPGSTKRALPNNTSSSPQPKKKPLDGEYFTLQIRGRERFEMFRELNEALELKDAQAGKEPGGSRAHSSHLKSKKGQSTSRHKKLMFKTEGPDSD
Outline: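 Ratio endpoint: beta-lactamase cleavage of CCF4-AM, blue (460 nm) over green (530 nm). HCT116 reporter line; 16 h treatment, 37C; substrate 2 h RT.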

[3] = TOX21_p53_BLA_p4_viability: Viability Assessment in the Tox21 HCT-116 p53 Agonism Beta-lactamase Assay, Phase 4 (AID 2283597);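 note: hits lower the luminescence signal meaning cytotoxicity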
Outline: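 Cytotoxicity was inferred from loss of CellTiter-Glo luminescence. HCT116 cells had been dosed with compounds after 5 h plating, incubated 16 h at 37C and 5% CO2, and exposed to the CCF4-AM substrate for 2 h.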

[4] = target: Cellular tumor antigen p53 (Homo sapiens) (UniProt P04637); experiment: TOX21_p53_BLA_p5_ratio: Tox21 HCT-116 p53 Agonism Beta-lactamase Assay, Ratio, Phase 5 (AID 2283599)
Outline: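 HCT-116 p53-bla cells (4000/well) plated 5 h, dosed with compound (217-fold DMSO dilution) for 16 h at 37 C; CCF4-AM substrate 2 h at room temperature. Activity is the 460/530 nm emission ratio (405 nm excitation), fitted in gain-of-signal direction versus DMSO.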

[5] = TOX21_p53_BLA_p5_viability: Viability Assessment in the Tox21 HCT-116 p53 Agonism Beta-lactamase Assay, Phase 5 (AID 2283600)
Outline: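 Luciferase-coupled ATP quantitation of cells treated for 16 h (37C, 5% CO2) with test chemicals delivered in DMSO via a 217-fold dilution; 4000 cells/well; reagent incubated 30 min at room temperature before luminescence reading.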

[6] = target: Cellular tumor antigen p53 (Homo sapiens) (UniProt P04637); experiment: TOX21_p53_BLA_p4_ratio: Tox21 HCT-116 p53 Agonism Beta-lactamase Assay, Ratio, Phase 4 (AID 2283601)
Outline: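 HCT-116 p53 beta-lactamase reporter cells (4000/well) preincubated 5 h, then compound (217-fold dilution of DMSO stock) for 16 h at 37C. CCF4-AM substrate added 2 h at room temperature; 460/530 nm emission ratio fitted upward versus DMSO.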

Measured: outcome

CC[C@H]1NC(=O)[C@@H](NC(=O)c2ncccc2O)[C@@H](C)OC(=O)[C@H](c2ccccc2)NC(=O)[C@@H]2CC(=O)CCN2C(=O)[C@H](Cc2ccccc2)N(C)C(=O)[C@@H]2CCCN2C1=O
not listed: [6]
inactive: all other assays above

C[C@@H]1O[C@@H](O[C@@H]2[C@@H](O)[C@H](OCCc3ccc(O)c(O)c3)O[C@H](CO[C@@H]3O[C@H](CO)[C@@H](O)[C@H](O)[C@H]3O)[C@H]2OC(=O)/C=C/c2ccc(O)c(O)c2)[C@H](O)[C@H](O)[C@H]1O
inactive: [1] | [2] | [3] | [5]

CC1c2ccccc2CN1NC(=O)c1ccc(Cl)c(S(N)(=O)=O)c1 (stereo unspecified)
inactive: all assays above

COc1cc(-c2ccc(N=C=O)c(OC)c2)ccc1N=C=O
not listed: [5]
inactive: all other assays above

C=CC(=O)OCCCCCCCC
inactive: [1] | [2] | [3] | [5]

C=C1c2c(Cl)ccc(O)c2C(O)=C2C(=O)[C@]3(O)C(O)=C(C(N)=O)C(=O)[C@@H](N(C)C)[C@@H]3[C@@H](O)[C@H]12
inactive: [1] | [2] | [3] | [5]

CCCCOC(=O)c1ccccc1C(=O)OCC(CC)CCCC (stereo unspecified)
inactive: [1] | [2] | [3]

Cc1ccc(N=Nc2c(O)c(C(=O)O)cc3ccccc23)c(S(=O)(=O)O)c1
not listed: [5]
inactive: all other assays above

CCCC(C)C(=O)O (stereo unspecified)
not listed: [6]
inactive: all other assays above

CCC(C)=NO[Si](C)(ON=C(C)CC)ON=C(C)CC
inactive: all assays above

CCC(=O)Nc1cccc(N)c1
inactive: [1] | [2] | [3] | [5]

CCCC(C)CC (stereo unspecified)
inactive: [1] | [2] | [3] | [5]

CC(=O)Oc1cccc(C(=O)O)c1OC(C)=O
not listed: [6]
inactive: all other assays above

Nc1ncnc(Nc2ccc(Cl)cc2)n1
inactive: all assays above

O=C1N(c2ccccc2)c2ccccc2C1(Cc1ccncc1)Cc1ccncc1
not listed: [5]
inactive: all other assays above

CCCCCCCC/C=C\CCCCCCCCN
not listed: [5]
inactive: all other assays above
